# Results as given in PubChem BioAssay (Tox21).
# Inconclusive results are not listed. Where a call stands in place of a potency, no number is given. Activity calls are given as the source filed them. Calls come from the whole dose curve; as a rule, active = well fitted activation curve with a large enough effect in the repeat runs; inconclusive = weak or mixed curves; inactive = flat fitted curve, though single readings scatter.
# Assay: A CellTox Green Cytotoxicity Assay to monitor cytotoxicity in HepG2 cells - 16 hour (AID 1224876); note: nearly all actives have a fitted effect of over 45% in size
# Conditions: CellTox Green fluorescence; series mostly up to 76.8 µM
# Outline: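 Nonlytic assay: viable cells exclude the dye, so fluorescence scales with cell death. HepG2 at 600 cells/well, compounds added after 5 h, signal read across 40 h.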
Compound,Potency,cytotoxicity increase
NCC1(Cc2noc(=O)[nH]2)CCCCC1,inactive,
O=Cc1cc2ccccc2o1,inactive,
C[C@]12CCC(=O)C=C1CC[C@H]1[C@@H]3CC[C@](O)(C(=O)CO)[C@@]3(C)C[C@H](O)[C@@]12F,inactive,
COC(=O)c1ccccc1C(=O)O,inactive,
OC[C@H]1O[C@@H](O[C@@H]2[C@@H](CO)O[C@](O)(CO)[C@H]2O)[C@H](O)[C@@H](O)[C@H]1O,inactive,
CCOc1cccc(N)c1,inactive,
COC(=O)c1cccc(Cl)c1,inactive,
CN(C)C(C)(C)CO,inactive,
CCCCSCCCC,inactive,
CCN1CCCC1CN (configuration not stated),inactive,
Cc1c(NC(=O)c2cccnc2)c(=O)n(-c2ccccc2)n1C,inactive,
Cc1cc(-c2ccccc2)nnc1NCCN1CCOCC1,inactive,
CCOC(CN1CCN(CC(C)C(=O)c2ccccc2)CC1)c1ccccc1 (configuration not stated),,-21.5% [at 15.8 µM] (inactive)
CCn1cc(C(=O)O)c(=O)c2cnc(N3CCCC3)nc21,,3.06% [at 6.97 µM] (inactive)
COP(=O)(O)OP(=O)(O)OC,inactive,
CC(=O)CC(=O)OC(C)(C)C,inactive,
COCCc1ccccn1,inactive,
CCCC(=O)OC/C=C(\C)CCC=C(C)C,inactive,
CCC(=O)CC,inactive,

Compound,Potency,cytotoxicity increase
Cc1c(N)cccc1Cl,inactive,
CN(C)CCCCl,inactive,
O=C(Cn1ccnc1[N+](=O)[O-])NCc1ccccc1,inactive,
CC(C)C[C@@H]1[C@H](c2ccccc2)OC(=O)N1CCCN1CCCCCC1,inactive,
Cc1cc(C)c(C(=O)O)c(C)c1,inactive,
CC(C)(C)NC[C@H](O)COc1cccc2c1CCCC2=O,inactive,
CC1(C)O[C@H]2CC(=O)OC[C@]23[C@H]2CC[C@@]4(C)[C@H](c5ccoc5)OC(=O)[C@H]5O[C@]54[C@]2(C)C(=O)C[C@@H]13,inactive,
C[C@@H](O)C(=O)O,inactive,
Cc1ccc(C(=O)O)cc1[N+](=O)[O-],inactive,
COC(C)(OC)OC,inactive,
CC/C(C)=N\O[Si](C)(O/N=C(\C)CC)O/N=C(\C)CC,inactive,
OC1OCCOC1O (configuration not stated),inactive,
CO/N=C(/C(=O)N[C@@H]1C(=O)N2C(C(=O)[O-])=C(C[n+]3ccn4ncccc43)CS[C@H]12)c1nsc(N)n1,inactive,
N#Cc1ccccc1O,inactive,
OCC1CCC(CO)CC1 (configuration not stated),inactive,
CC1=C(C(=O)O)N2C(=O)[C@@H](NC(=O)[C@H](N)c3ccccc3)[C@H]2SC1,inactive,
COc1ccc(CCO)cc1,inactive,
N[C@@H](CSCCCO)C(=O)O,,-15.5% [at 15.8 µM] (inactive)
